In the library only some 3.5% were active in any assay of this set; here they are far more common.
Anthrax LF inh2 – anthrax lethal factor protease inhibition. 360,000 compounds, 0.12% hits. multiplex microsphere protease cleavage assay, LF. inhibition, % at 10 µM. P15917
BoNT A protease – inhibitors of Botulinum neurotoxin A light chain protease | inhibition, % at 10 µM | multiplex microsphere protease substrate cleavage, flow cytometry | 360,000 compounds, 0.17% hits | AID 588499
BoNT-F LC inh – BoNT F light chain protease inhibition; Multiplex microsphere protease cleavage assay, flow cytometry; inhibition, % at 10 µM; 360,000 compounds, 0.22% hits; in the data active means inhibition above about 35%, passing the limit was not always enough; inconclusive means no clear call, values can overlap the other calls
Autofluor counter – compound fluorescence in toxin protease inhibitor counterscreen; compound autofluorescence counterscreen, microsphere flow cytometry; hits give high values; 360,000 compounds, 3.1% hits; AID 624483; fluorescence intensity (test concentration not listed); in the data active means fluorescence intensity above about 16000; inconclusive means no clear call, values can overlap the other calls
Of the large screens only hits and unclear results are named; the others gave an inactive call. Unless noted, no stated cut-off is given here; in the data, active means inhibition above about 30%; inconclusive means no clear call, values can overlap the other calls; inactive means below that.

Cc1ccc(-c2nnc(NC3CCCC3)s2)cc1	none
CCCCn1c(N)c(N(CC(C)C)C(=O)c2ccco2)c(=O)[nH]c1=O	none
CC(=O)Nc1ccc(S(=O)(=O)Nc2nnc(C(C)C)s2)cc1	Autofluor counter 16628
O=C1c2[nH]nc(-c3ccccc3O)c2C(c2ccc(F)cc2)N1CC1CCCO1 (configuration not stated)	none
COc1cc(F)ccc1-c1csc(C(NC(C)=O)c2ccc(F)c(F)c2)n1 (configuration not stated)	none
COc1cc2nc(C)sc2cc1SC	none
COCCCNC(=O)c1ccc2c(=O)n(CC3CCCO3)c(=S)[nH]c2c1 (configuration not stated)	Autofluor counter 16266
Cc1ccc(SCC(=O)NNC(=O)C2CCCCC2)cc1	BoNT A protease inconclusive, Autofluor counter 20856
CCOC(=O)N1CCN(C(=O)CN(c2ccc(OC)c(OC)c2)S(C)(=O)=O)CC1	Autofluor counter 16773
CCN(CC)C(=O)c1cccc(-c2csc(C(C)(NC(C)=O)c3ccc(OC)cc3)n2)c1 (configuration not stated)	none
Cc1nc2ccc3[nH]snc3c2n1	Autofluor counter 23032
Cc1ccc([C@@H]2C[C@H]3[C@@H](CN2S(=O)(=O)c2ccc(Cl)cc2)C(=O)C[C@@H](c2ccccc2)N3S(=O)(=O)c2ccc(C)cc2)cc1	none
COc1cc(NC(=O)C2(C)CCN2C(C)C)cc(OC)c1OC (configuration not stated)	none
O=C(Cc1cccs1)N1CCN(c2nc(-c3ccc(Cl)cc3)cs2)CC1	BoNT A protease inconclusive, Autofluor counter 21233
c1ccc(-c2nnc3n2CCCC3)cc1	Autofluor counter 22320
O=C(O)c1cnc2ccc(Cl)cc2n1	none
C=CCn1c(SCC)nc2sc3c(c2c1=O)CCc1ccccc1-3	Autofluor counter 17250
COc1ccc(/C(O)=C2\C(=O)C(=O)N(c3cc(C)on3)C2c2cccc(OC)c2OC)cc1C (configuration not stated)	none
CC(C)N1CCc2c(sc(NC(=S)NC(=O)c3ccccc3)c2C#N)C1	BoNT A protease 32.2
COc1ccc(/C=C2\C(=N\O)C3CCN2CC3)cc1	none
COc1ccc(C(=O)/C=C/c2cn(CN3CCN(C)CC3)c3ccccc23)cc1	Autofluor counter 23529
COC(=O)CN(C(=S)Nc1ccc(F)cc1)C1CC(=O)N(c2ccc(OC)cc2)C1=O (configuration not stated)	BoNT A protease inconclusive, Autofluor counter 22916
CCN(c1ccc(NC(=O)COC(=O)c2cccs2)cc1)C(C)C	none
CC(C)Oc1cccc(NC(=O)C2(C)CCCN2C(=O)C(C)C)c1 (configuration not stated)	none
COc1ccc(C(=O)NCCc2ccc(C)cc2)cc1OC1CCN(C(C)=O)CC1	none
CCc1nnc(NC(=O)c2ccc(C)o2)s1	none
COc1ccccc1C(=O)NCCCn1cc(Br)c(C)n1	BoNT A protease inconclusive, Autofluor counter 18046
Cc1c2cnn(CC(=O)NCCCN3CCCCC3C)c(=O)c2c(C)n1Cc1ccccc1 (configuration not stated)	Autofluor counter 18388
COc1cc2[nH]c(=S)n(Cc3cccs3)c(=O)c2cc1OC	none
CCOC(=O)Cn1nc(C)n(-c2ccc(C(C)C)cc2)c1=O	Autofluor counter 16947
COc1ccccc1NC(=O)CSc1ncnc2c1oc1ccccc12	Autofluor counter 20328
CCOC(=O)N1CCN(C(=O)CN(c2ccc(Oc3ccccc3)cc2)S(C)(=O)=O)CC1	none
CC(=O)c1ccc(S(=O)(=O)N2CCN(S(=O)(=O)c3ccccc3C(F)(F)F)CC2)cc1	none
N#Cc1ccc(S(=O)(=O)N2CCCCC2c2cc(C(=O)NCc3cccnc3)no2)cc1 (configuration not stated)	none
Cc1c(C)n(CC(O)CSc2ccccc2)c2ccccc12 (configuration not stated)	none
Cc1ccc(C(=O)NN2CCOCC2)cc1	BoNT A protease inconclusive, Autofluor counter 19445
CN(c1ccccc1)c1nc2ccsc2c(=O)s1	Autofluor counter 21828
Cn1c(CN2CCOCC2)c(C#N)c2ccccc21	Autofluor counter 17523
O=C(CN1C(=O)c2cccc3cccc1c23)Nc1ccc2c(c1)OCO2	none
O=C(NNC(=O)C1CCCO1)c1ccc([N+](=O)[O-])cc1 (configuration not stated)	none
CCc1c(C(=O)Nc2nnc(C3CC3)s2)csc1C	BoNT A protease inconclusive, Autofluor counter 21291
COCCNC(=O)C(OC(=O)c1ccco1)c1ccc(OC)cc1 (configuration not stated)	none
C=C1CC(C)OC(c2ccccc2OCC(O)CN2CCCCC2)C1 (configuration not stated)	BoNT A protease inconclusive, Autofluor counter 21660
C[N+]1(CC(=O)Nc2ccc(F)cc2)CCN(C(=O)c2ccco2)CC1	Autofluor counter 16539
CCN(CC)C(=O)CSc1nc2ccccc2c(=O)n1OC(C)C	Autofluor counter 17014
Cc1cc(C(=O)N2CCC3(CC2)OCCO3)cs1	BoNT A protease inconclusive, Autofluor counter 21544
Cc1nn(Cc2ccc(F)cc2)c(C)c1NC(=O)c1cnn2c1NC(c1cccs1)CC2C(F)(F)F (configuration not stated)	Autofluor counter 22509

Screening data from PubChem.
